HCV NS3h FP: blocks HCV NS3 helicase binding to DNA | inhibition, % at 100 µM | AID 687043 | NS3h Cy5-dT15 DNA binding, fluorescence polarization | 1.6% of 16,000 active;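 active means inhibition above the average over every tested compound plus 3 SD, cut at about 40% in these data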
Cy5 interf NS3h: Cy5 fluorescence interference, HCV helicase counter-screen | fluorescence interference ratio at 100 µM | Cy5-dT15 DNA with NS3h; actives lie on both sides; signal over control mean, under 1 quenches | 6% of 16,000 active;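 active means compound fluorescence over control fluorescence at most 0.8, a quencher, or at least a set upper limit, an enhancer; inactive means ratio between 0.8 and the set upper limit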
An asterisk follows results filed as active. An excerpt weighted towards active compounds, which were near 6.9% of everything screened.

SMILES | HCV NS3h FP | Cy5 interf NS3h
CCOC(=O)COc1ccc2oc(C)c(C(=O)OC(C)C)c2c1 | 14 | 0.86
COc1ccccc1OCCNc1cc(Cl)ccc1[N+](=O)[O-] | 3 | 1
O=C(Nc1ccc(Br)cn1)c1cc2n(n1)C(C(F)(F)F)CC(c1ccccc1)N2 (stereo not given) | 24 | 0.7*
Cc1ccc(C(=O)NC(NC(=S)Nc2cccc3ccccc23)C(Cl)(Cl)Cl)cc1 (stereo not given) | 5 | 0.71*
CCOc1ccc(CN2CCN(S(C)(=O)=O)CC2)cc1 | -1 | 0.71*
CS(=O)(=O)N(CC(O)Cn1c2ccc(Cl)cc2c2cc(Cl)ccc21)c1ccccc1 (stereo not given) | 13 | 0.95
CC(=O)Oc1ccc(-c2cccc(C(=O)Nc3ccc([N+](=O)[O-])cc3)c2)cc1 | 12 | 0.97
CCOc1ccc(N2C(=O)NC(=O)/C(=C\c3ccc(OCC)c(Cl)c3)C2=O)cc1 | 14 | 1
COc1ccc(C(=O)O/N=C(/N)Cc2ccc(Cl)cc2Cl)cc1 | 21 | 1
Cc1ccc(C)n1-c1cccc2cccnc12 | -87 | 0.07*
O=C(Nc1nnc(Cc2ccc(Cl)cc2)s1)c1ccccc1F | 25 | 0.7*
NC1=NC(=O)/C(=C\c2ccccc2Cl)S1 | 8 | 1.1
C=CCn1c(SCC(=O)O)nnc1-c1ccc(OC)cc1 | -4 | 1
C=CCOc1nc(-c2ccc(Br)cc2)nc2ccccc12 | 10 | 1
CC(C)C(=O)Nc1ccc2oc(-c3ccccc3Br)nc2c1 | 9 | 0.91
COc1ccc(S(=O)(=O)Nc2ccc(Br)cc2C)cc1 | 18 | 1.1
COc1ccc(OC)c(CN2CCN(Cc3ccc(OC)c(Br)c3)CC2)c1 | -7 | 0.93
COc1ccccc1C(=O)Nc1cc(C)cc(C)c1 | 15 | 0.68*
O=C(O)CN1C(=O)/C(=C\c2ccc(OCc3ccccc3)cc2)SC1=S | 16 | 0.97
Cc1ccccc1C(=O)Nc1cccc(NC(=O)c2ccc(Cl)c([N+](=O)[O-])c2)c1 | 20 | 0.71*
Cc1ccccc1C(=O)Nc1cccc(C(=O)Nc2ccccc2Cl)c1 | -6 | 1.1
Cc1cc(OCC(=O)Nc2cc([N+](=O)[O-])ccc2Cl)cc(C)c1Cl | 8 | 0.54*
CC(=O)N1CCN=C1Nc1c(Cl)cccc1Cl | 12 | 0.6*
Cc1ccc(C2C3=C(CC(C)(C)CC3=O)OC3=C2C(=O)CC(C)(C)C3)o1 | 16 | 0.67*
O=C(/C=C/c1ccc2c(c1)OCO2)Nc1ncccn1 | -6 | 1
SMILES | HCV NS3h FP | Cy5 interf NS3h
CC(=O)c1ccc(NC(=S)NC(=O)c2ccccc2)cc1 | 24 | 0.89
O=C(Cc1ccccc1)NC(c1ccco1)c1ccc2cccnc2c1O (stereo not given) | 13 | 1
O=[S+]([O-])([O-])c1ccc2c(c1)C([S+](=O)([O-])[O-])CC(=N/O)/C2=N\O (stereo not given) | 10 | 1.1
Cc1ccc(NC(=O)n2ccc(C(=O)N3CCOCC3)n2)cc1 | 2 | 0.94
c1ccc(Nc2ccc3nc4ccccc4nc3c2)cc1 | 15 | 0.55*
O=C1NC(=O)N(c2cccc(Br)c2)C(=O)/C1=C/c1ccc(O)c(Cl)c1 | 25 | 1
CCc1ccccc1NC(=O)[C@H]1CC=CC[C@H]1C(=O)O | 19 | 0.74*
O=C(COc1ccc2c(c1)oc(=O)c1ccccc12)c1ccccc1 | -72 | 1.4*
O=S(=O)(Oc1cccc2ccccc12)c1cc(Cl)ccc1Cl | 12 | 1
COC(=O)c1cccc(N2C(=O)c3ccc(Oc4ccc([N+](=O)[O-])cc4)cc3C2=O)c1 | 7 | 0.96
CCOc1cc(C(=S)N2CCOCC2)cc(Br)c1O | 21 | 0.72*
O=C(NCc1cccnc1)/C(=C/c1cccc(Oc2ccccc2)c1)NC(=O)c1ccccc1 | 16 | 0.85
O=C1NC(=S)N(c2ccccc2)C(=O)/C1=C/c1ccc(Br)cc1 | -4 | 0.96
CCCN(CCC)C(=O)c1ccccc1NC(=O)c1ccccc1Cl | -12 | 1
CCCCOc1ccc(Cc2c(O)nc(N)[nH]c2=O)cc1 | 5 | 1
COc1cc(/C=N/n2nnnc2N)ccc1OCc1ccc(F)cc1 | 10 | 0.77*
O=C(CSCc1cccc(Br)c1)N=Nc1c(O)[nH]c2ccccc12 | 16 | 0.8*
COC(=O)C1=C(C)N(c2cccc(OC)c2)C(=O)/C1=C\c1ccccc1F | 10 | 0.89
Cc1ccc2[nH]c(O)c(N=NC(=O)COc3ccccc3)c2c1Br | 11 | 0.86
CC1=C(C#N)c2nc(N)c(C#N)c(C)c2/C1=C\c1ccc(I)o1 | 2 | 1.1
COc1ccc(C(=O)Nc2ccc(C)c(Cl)c2)cc1OC | 19 | 0.73*
Cc1ccc(-c2ccc(OCC(=O)Nc3ncn[nH]3)cc2)cc1 | 5 | 1
N/C(Cc1ccc(Cl)cc1)=N/OC(=O)c1ccc([N+](=O)[O-])cc1 | -8 | 0.79*
O=C(O)c1nc2n(n1)C(C(F)(F)F)CC(c1cccs1)N2 (stereo not given) | 2 | 1.1
Cc1ccc(S(=O)(=O)NC(=O)OC(c2ccccc2)C(F)(F)F)cc1 (stereo not given) | 6 | 1
SMILES | HCV NS3h FP | Cy5 interf NS3h
Cc1ccc(N2CC(C(=O)Nc3ccc(Cl)cc3)CC2=O)cc1 (stereo not given) | 7 | 0.98
CC(=O)Nc1ccc(S(=O)(=O)NC(c2ccccc2)c2ccccc2)cc1 | 12 | 1.1
O=C(NC(Nc1ccccc1)C(=O)c1cccs1)c1ccccc1 (stereo not given) | 11 | 0.84
O=[N+]([O-])c1ccc(Cl)cc1NCCc1ccccc1 | 18 | 0.79*
O=C(NCc1ccc2c(c1)OCO2)c1ccco1 | 15 | 0.74*
CCOc1ccccc1NC(=O)c1ccc(C)c([N+](=O)[O-])c1 | 18 | 0.75*
CCOc1ccc(-c2cc(C)n3nc(C(=O)Nc4ccc(C(C)=O)cc4)cc3n2)cc1 | 4 | 0.67*
COC(=O)c1c(NC(=O)c2cncc(Br)c2)sc2c1CCC2 | -6 | 0.96
COc1ccc(NC(=O)CN(c2ccccc2OC)S(=O)(=O)c2ccccc2)cc1OC | 18 | 1
COc1ccc(N2C(=O)C3C4C=CC(C5CC45)C3C2=O)c([N+](=O)[O-])c1 (stereo not given) | 6 | 0.98
Cc1ccc(C(c2ccc(C)o2)c2cc(Br)cc(Br)c2O)o1 | 11 | 0.91
O=C(O/C(=C/c1nccn1Cc1ccc(Cl)cc1)c1ccccc1)c1ccccc1 | 6 | 1.2*
CC(=O)c1ccc(NC(=S)NC(NC(=O)c2ccc(C)cc2)C(Cl)(Cl)Cl)cc1 (stereo not given) | -8 | 0.99
COc1c(Cl)cc(C(=O)Nc2ccc(-c3nc4cc(C)ccc4o3)cc2)cc1Cl | 8 | 0.99
Cc1ccc(C(=O)Oc2ccc(/C=C3\SC(=S)NC3=O)cc2)cc1 | 11 | 1
CC(=O)Nc1cccc(-c2nc3ccccc3s2)c1 | 4 | 1.1
Cc1ccc(C2CC(C(F)(F)F)n3ncc(C(=O)Nc4ccc(C)c(C)c4)c3N2)cc1 (stereo not given) | 2 | 0.98
Cc1c(Cl)cccc1NC(=O)C(=O)NCC1CCCO1 (stereo not given) | 0 | 1
O=C1NC(=O)N(c2ccc(Cl)cc2)C(=O)/C1=C\c1cccc(O)c1 | -2 | 0.99
COc1ccccc1CNC(=O)c1ccc(CN(c2ccccc2)S(C)(=O)=O)cc1 | 7 | 0.97
Cc1cc(Nc2cccc(F)c2)n2c(nc3ccccc32)c1C#N | 2 | 1

Assay outcomes deposited in PubChem BioAssay by Milwaukee Institute for Drug Discovery.
